HCV NS3h FP = HCV NS3 helicase inhibitors, primary screen, biochemical, fluorescence polarization, ChemBridge library. inhibition, % at 100 µM. 16,000 tested, 1.6% active. NS3h Cy5-dT15 DNA binding;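 active means inhibition above the average over every tested compound plus 3 SD, cut at about 40% in these data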
Cy5 interf NS3h = Cy5 fluorescence quenchers or enhancers, artefact control for HCV NS3 helicase inhibitor project, biochemical, ChemBridge library, Cy5 readout. Cy5-dT15 DNA with NS3h, fluorescence interference; actives lie on both sides; signal over control mean, under 1 quenches. fluorescence interference ratio at 100 µM. 16,000 tested, 6% active;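 active means compound fluorescence over control fluorescence at most 0.8, a quencher, or at least a set upper limit, an enhancer; inactive means ratio between 0.8 and the set upper limit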
HCV NS3h conf = HCV NS3 helicase inhibitors, retest, confirmation, biochemical, fluorescence polarization, ChemBridge library | shares compounds with HCV NS3h FP | NS3h binding to Cy5-dT15 DNA | inhibition, % at 100 µM | 240 tested, 20% active | AID 720485, 2013;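 active means percent inhibition of 50% or more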
SSB FP counter = E. coli SSB-DNA binding inhibitors, counter-screen for HCV NS3 helicase inhibitor project, biochemical, fluorescence polarization, selected ChemBridge compounds; inhibition, % at 100 µM; shares compounds with HCV NS3h FP; E. coli SSB binding Cy5-dT15; 240 tested, 40% active;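 active means inhibition of at least 50%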;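 further: displacers lower Cy5 polarization so higher inhibition means more SSB displaced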
Target sequence (P0AGE0 whole entry, looked up): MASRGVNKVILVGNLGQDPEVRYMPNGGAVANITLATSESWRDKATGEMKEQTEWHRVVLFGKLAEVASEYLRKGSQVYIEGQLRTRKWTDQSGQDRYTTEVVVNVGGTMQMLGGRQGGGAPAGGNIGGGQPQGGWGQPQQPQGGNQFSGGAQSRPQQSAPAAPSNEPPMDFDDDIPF
Cy5 SSB fluor CB = Cy5 fluorescence interference with SSB-bound oligo, artefact control for HCV NS3 helicase inhibitor project, biochemical, E. coli SSB, selected ChemBridge compounds; fluorescence interference ratio at 100 µM; 240 tested, 8% active; Cy5-dT15/E. coli SSB fluorescence interference; actives lie on both sides; shares compounds with HCV NS3h FP; AID 720487, 2013;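 active means fluorescence interference ratio at or above 1.2, signal boosting, or at or below 0.8, signal quenching; inactive means ratio between 0.8 and 1.2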;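 further: ratio of compound well signal to mean negative control signal so 1 means no effect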
Cy5 fluor confirm = Cy5-DNA-NS3h complex fluorescence interference, confirmation, artefact control for HCV NS3 helicase inhibitor project, biochemical, ChemBridge library. shares compounds with HCV NS3h FP. Cy5-dT15 DNA/NS3h fluorescence interference counterscreen. fluorescence interference ratio at 100 µM, hits read low. 240 tested, 44% active. AID 720489, 2013;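 active means fluorescence interference ratio at or below 0.8 quencher or at or above a set limitenhancer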;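 further: ratio of compound fluorescence to mean of negative controls so 1 means no interference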
The depositor's hits bear a star. Sampled rows, rich in hits. Any-hit rate of the full collection: about 6.8%.

SMILES | HCV NS3h FP | Cy5 interf NS3h | others
CN(C1=NC(=O)/C(=C\C=C\c2ccccc2)S1)c1ccc(O)cc1 | 52.4* | 0.967 | HCV NS3h conf=21.4;SSB FP counter=1.7;Cy5 SSB fluor CB=0.931;Cy5 fluor confirm=0.692*
CCOc1ccc2nc(SCC(=O)Nc3ccc(OC)cc3OC)sc2c1 | 6.8 | 0.939
COc1ccc(OC)c(N(CC(=O)NCCc2ccc(OC)c(OC)c2)S(=O)(=O)c2ccc(OC)c(OC)c2)c1 | 7.3 | 1.01
Cc1ccc(N2C(=O)CC(N3CCSCC3)C2=O)cc1 (centres undefined) | 27.0 | 0.91
CNC(=O)C(C)NC(=O)C12CC3CC(CC(C3)C1)C2 (centres undefined) | 0.3 | 1.1
O=C1C2C3C=CC(C3)C2C(=O)N1c1cccc(Oc2cccc(Oc3cccc(N4C(=O)C5C6C=CC(C6)C5C4=O)c3)c2)c1 (centres undefined) | -1.4 | 0.865
COc1ccc(C(=O)NC(=S)Nc2cc([N+](=O)[O-])cc(Cl)c2O)cc1 | 15.6 | 0.839
CCC(=O)Nc1ccc(NC(=O)c2ccc(Br)o2)cc1 | -2.8 | 1.02
O=C1NC(=S)S/C1=C\c1ccc(Oc2ccc([N+](=O)[O-])cn2)cc1 | 39.1 | 1.04 | HCV NS3h conf=25.6;SSB FP counter=4.1;Cy5 SSB fluor CB=0.977;Cy5 fluor confirm=0.724*
O=P(OCCN1CCOCC1)(c1ccccc1)c1ccccc1 | -9.2 | 0.976
COc1cc(NC(C)=O)c(Cl)cc1NC(=O)c1ccccc1 | 3.8 | 1.05
O=C(Cc1ccc(Cl)cc1)NCCN1CCOCC1 | 29.8 | 0.908
O=C(Nc1cccc(NC(=S)NC(=O)c2ccco2)c1)c1cccc(Cl)c1 | -6.0 | 1.09
Cc1nc(NC(=O)c2ccccc2)sc1-c1csc(Nc2cccc(C(=O)O)c2)n1 | 37.4 | 0.798* | HCV NS3h conf=-0.8;SSB FP counter=22.3;Cy5 SSB fluor CB=0.929;Cy5 fluor confirm=0.728*
O=C(CCN1C(=O)/C(=C/c2ccc(F)cc2)SC1=S)Nc1ncc(Cc2ccc(Cl)cc2)s1 | 45.6* | 0.942 | HCV NS3h conf=4.4;SSB FP counter=10.2;Cy5 SSB fluor CB=0.96;Cy5 fluor confirm=0.996
COc1ccc(CN2CCN(S(=O)(=O)c3ccc(C)cc3)CC2)cc1 | 3.6 | 0.842
COc1ccc(NS(=O)(=O)c2ccc(NC(=S)NC(=O)c3sc4cc(F)ccc4c3Cl)cc2)nn1 | 63.1* | 0.981 | HCV NS3h conf=14.0;SSB FP counter=7.8;Cy5 SSB fluor CB=1.02;Cy5 fluor confirm=0.756*
N/C(=N/OC(=O)C(c1ccccc1)c1ccccc1)c1cccnc1 | 6.8 | 1.01
COc1ccc(OC)c(C(=O)c2c(C)oc3ccc(O)cc23)c1 | 9.6 | 0.967
C=CCNC(=O)CN(c1cc(Cl)cc(Cl)c1)S(C)(=O)=O | 5.3 | 1.22*
CC(=O)CC(=O)Nc1ccc(Cl)cn1 | 5.1 | 1.02
O=C(Nc1ccccc1Br)C1CN(S(=O)(=O)c2ccccc2)CCN1S(=O)(=O)c1ccccc1 (centres undefined) | -1.3 | 1.09
CCOC(=O)c1c(-c2ccc(Cl)cc2)csc1NC(=O)c1ccccc1OC | 4.3 | 0.979
O=C(Nc1ccc(-c2nc3ccccc3o2)c(O)c1)c1ccc(-c2cccc([N+](=O)[O-])c2)o1 | -26.3 | 0.77*
NC(=O)c1ccc(NC(=O)c2ccccc2[N+](=O)[O-])cc1 | -7.2 | 0.97
SMILES | HCV NS3h FP | Cy5 interf NS3h | others
CCSc1nnc(NC(=O)c2ccc(Br)o2)s1 | 9.6 | 0.771*
CCCCN(CC)Cc1c(C)[nH]c2ccc(C)cc2c1=O | 3.1 | 1
CCOC(=O)c1c(NC(=O)C(OC(C)=O)c2ccccc2)sc2c1CCC2 (centres undefined) | 5.9 | 1.06
CSc1ccccc1N1C(=O)C=CC1=O | 21.5 | 1 | HCV NS3h conf=41.5;SSB FP counter=-1.9;Cy5 SSB fluor CB=0.97;Cy5 fluor confirm=0.753*
COC(=O)CNC(=O)c1ccc(NC(C)=O)cc1 | 0.0 | 1.02
C#Cc1cccc(N2C(=O)c3ccc(C(=O)O)cc3C2=O)c1 | 12.0 | 0.98
CN(C)/C=C1\N=C(c2cccc(F)c2)OC1=O | 8.7 | 1.03
CNCCOc1cc(C)nc(-c2ccccc2)n1 | -7.2 | 1.04
COC(=O)c1cc(-c2ccc(/C=C3/N=C(c4ccccc4)OC3=O)o2)ccc1Cl | 6.8 | 1.05
Cc1ccc2oc(-c3cccc(NC(=O)c4ccc(-c5ccc([N+](=O)[O-])cc5C)o4)c3C)nc2c1 | 6.1 | 1.06
COc1cc(/C=C2\C(=O)NC(=O)N(c3cc(C)cc(C)c3)C2=O)cc([N+](=O)[O-])c1O | 60.0* | 1.07 | HCV NS3h conf=16.1;SSB FP counter=51.5*;Cy5 SSB fluor CB=0.853;Cy5 fluor confirm=0.743*
Cc1ccc(C2CC(C(F)(F)F)n3nc(C(=O)N4CCN(Cc5ccccc5)CC4)cc3N2)cc1 (centres undefined) | 11.0 | 0.761*
Cc1cc([N+](=O)[O-])ccc1NC(=O)c1ccccc1 | -18.7 | 1.04
Cc1ccc(NC(=O)c2ccc(Oc3ccc([N+](=O)[O-])cc3)cc2)cc1C | 5.0 | 0.947
COc1ccc(CCN2C(=O)/C(=C/c3c(NCCCn4ccnc4)nc4c(C)cccn4c3=O)SC2=S)cc1OC | 7.1 | 0.886
O=C(/C=C/c1c[nH]c2ccccc12)c1ccc([N+](=O)[O-])cc1 | 42.6* | 0.992 | HCV NS3h conf=27.7;SSB FP counter=15.0;Cy5 SSB fluor CB=0.949;Cy5 fluor confirm=0.987
Cc1cccc(OCC(=O)O/N=C(/N)Cc2cccc3ccccc23)c1 | 11.4 | 1.16
COc1ccc(-c2cc(C(F)(F)F)n3nc(C(=O)N4CCc5ccccc5C4)cc3n2)cc1 | 9.4 | 0.971
O=Cc1ccc(/C=C2/SC(=S)N(Cc3ccccc3)C2=O)cc1 | 9.6 | 0.715*
Cc1cc(C)c(N2C(=O)NC(=O)/C(=C/c3ccc([N+](=O)[O-])o3)C2=O)c(C)c1 | 52.4* | 0.918 | HCV NS3h conf=20.3;SSB FP counter=93.9*;Cy5 SSB fluor CB=0.938;Cy5 fluor confirm=0.753*
COc1ccc(NC(=O)/C(C#N)=C\c2ccc(-c3ccc(C(=O)O)c(Cl)c3)o2)cc1 | 58.8* | 1.06 | HCV NS3h conf=6.6;SSB FP counter=16.3;Cy5 SSB fluor CB=0.884;Cy5 fluor confirm=0.748*
COc1ccc(OC)c(NC(=O)CN(c2ccccc2OC)S(=O)(=O)c2ccccc2)c1 | 17.6 | 1.03
Cc1ccc(S(=O)(=O)NCCOc2ccccc2Cl)cc1[N+](=O)[O-] | 4.8 | 0.791*
CC(C)OC(=O)C(C(=O)C(F)(F)F)c1cc(NS(=O)(=O)c2ccc(Cl)cc2)ccc1O (centres undefined) | 8.0 | 0.915
CN1C(=O)/C(=c2\sc3nc(-c4ccccc4)c(-c4ccccc4)n3c2=O)c2ccccc21 | 4.2 | 0.924
